This passage reports Kd results from article PMC5540273 (PLoS ONE, 2017).
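Also: kd values determined as follow-up on hits from a single-replicate KINOMEscan panel screen.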

In one experiment the test system is T1, MEK5.
T1 construct: gene MAP2K5
With `Nc1ncnc2occ(-c3ccc4c(c3)CCN4C(=O)Cc3cc(F)ccc3F)c12` [GSK2645446], the affinity, expressed as Kd, was 0.75 µM. `CS(=O)(=O)CCNCc1nc(-c2ccc3ncnc(Nc4ccc5c(cnn5Cc5ccccc5)c4)c3c2)cs1.Cl.Cl` [GW569716] displayed a Kd of 0.043 µM. The same measure, in the same setting: with `Cn1cncc1-c1cc2c(Nc3ccc(OCc4ccccc4)cc3)ncnc2cn1` [GW281179] the figure was 0.14 µM. The same measure, in the same setting: as for `CS(=O)(=O)CCNCc1nc(-c2ccc3ncnc(Nc4ccc(OCc5ccccc5)c(Cl)c4)c3c2)cs1.Cl` [GW582764], the figure is 0.7 µM; as for `CS(=O)(=O)Cc1ccc(Nc2nccc(-c3c(-c4cccc(NC(=O)C5CCCCC5)c4)nn4ncccc34)n2)cc1` [GSK350559], 0.035 µM.

For `COc1cc2ncnc(Nc3cccc(Br)c3)c2cc1OC.Cl` [GI230329], the Kd was found to be 0.7 µM. Still for that read-out and setting: as for `COC(=O)C(NC(=O)NC1CCN(c2ccnc(Nc3ccc(F)cc3)n2)C1)c1ccccc1` (stereo not drawn) [GSK1379712], the figure is 0.27 µM.

Another experiment concerns T2, MLCK.
T2 construct: gene MYLK3
With `O=C(Nc1n[nH]c2nc(-c3cccs3)c(Br)cc12)C1CC1` [SB-735297], the equilibrium dissociation constant (Kd) was 0.18 µM. This lies in the sub-micromolar range.

In turn, `O=C(Nc1n[nH]c2nc(-c3cccs3)c(Br)cc12)C1CCCC1` [SB-743341] came in with a Kd of 0.29 µM. Same read-out and setting: with `CS(=O)(=O)CCNCc1nc(-c2ccc3ncnc(Nc4ccc(OCc5ccccc5)c(Cl)c4)c3c2)cs1.Cl` [GW582764] the figure was over 10 µM.

The next experiment concerns MYLK2.
`O=C(Nc1n[nH]c2nc(-c3cccs3)c(Br)cc12)C1CC1` [SB-735297] came in with a dissociation constant Kd of 0.0084 µM. The same measure, in the same setting: as for `O=C(Nc1n[nH]c2cc(-c3ccsc3)ccc12)C1CC1` [SB-732932], the figure is 0.041 µM; as for `Nc1cccc(-c2ccc3c(N)n[nH]c3c2)n1` [GSK2192730], 0.18 µM. Still for that read-out and setting: with `O=C(Nc1n[nH]c2nc(-c3cccs3)c(Br)cc12)C1CCCC1` [SB-743341] the figure was 0.026 µM; with `O=C(Nc1n[nH]c2nc(-c3ccco3)c(Br)cc12)C1CCN(Cc2ccccc2)C1.O=C(O)[C@H](O)[C@@H](O)C(=O)O` (stereo not drawn) [SB-742034], 0.46 µM.

What is called Kd is the constant that tells how readily two partners part at equilibrium. High values mean a looser complex, low ones a tighter complex.
